High-throughput results: PubChem BioAssay, National Center for Advancing Translational Sciences (NCATS)
RE007 growth inh: less growth of the S. pombe RE007 Vpr strain; Potency, µM (doses to about 92.2 µM), without a hit: at the top dose activity change, negative = less growth, hits mostly inhibitors; AID 651644; 360,000 compounds, 0.21% hits; S. pombe RE007 Vpr strain, BacTiter-Glo ATP luminescence, 24 h; active = well fitted falling curve with a large enough effect; inconclusive = small, poorly fitted or top-dose-only effect; inactive = no such curve, though single readings can be large or run the other way; note: nearly all actives have a fitted effect of over 50% in size
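Fission yeast strain RE007, carrying one chromosomally integrated HIV-1 vpr copy, was seeded at OD 0.01 in PMG+AL medium with 23 nL pinned compound. After 24 h at 30 °C and 99% humidity, viability was read by BacTiter-Glo luminescence.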
Tb PYK inh: inhibitors of Trypanosoma brucei pyruvate kinase | Q57TT1 | TbPYK enzyme, Kinase-Glo Plus ATP luminescence, 45 min | Potency, µM (highest dose often 76.8 µM), for inactives: at the highest dose activity, negative = inhibition, usual class: inhibitors | 410,000 compounds, 0.12% hits | AID 624173; note: nearly all actives have a fitted effect of over 50% in size
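Quantitative HTS: titrated library compounds versus trypanosomal pyruvate kinase in TEA buffer (pH 7.2) containing KCl, MgCl2, BSA and Tween-20. Reactions were initiated with ADP, 130 uM final. Kinase-Glo Plus luminescence was read after 45 min at RT.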
Sm TGR block: S. mansoni TGR enzyme inhibition; AID 485364; Q962Y6; 360,000 compounds, 3% hits; Potency, µM (doses to about 114 µM), without a hit: top-dose activity change, negative = inhibition, actives largely listed as inhibitors; purified TGR, DTNB reduction, TNB absorbance 405 nm; note: nearly all actives have a fitted effect of over 60% in size
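TGR 20 nM + NADPH 100 uM (dispensed conc.), cpd preinc 15 min RT; start with NADPH (500 uM addition) then DTNB (15 mM addition). Kinetic TNB absorbance, 405 nm filter. Four-parameter Hill fit across titration.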
FMDV antiviral: foot and mouth disease virus antiviral activity; FMDV antiviral cell-based qHTS; Potency, µM (highest dose often 57.9 µM), for inactives: at the top dose activity change, negative = inhibition, actives largely listed as inhibitors; 410,000 compounds, 1.2% hits; AID 1159524; calls by dose curve; tested in HEK293T cells; note: read-out not given here; nearly all actives have a fitted effect of over 45% in size
Active calls of the source: *; ? = inconclusive; · = not tested or not shown. A selection: hits, their analogues and other compounds. The true share with any hit is near 3.7%. Unless noted, calls come from the whole dose curve; as a rule, active = well fitted curve in the direction sought with a large enough effect; inconclusive = small, poorly fitted or top-dose-only effect, or another doubt; inactive = no such curve, though single readings can be large; an effect the other way counts as inactive or inconclusive. % is set by controls: 0 for no effect and ±100 for the full control effect; potency is the fitted concentration of half-maximal effect.

SMILES	RE007 growth inh	Tb PYK inh	Sm TGR block	FMDV antiviral
CC(CC(O)C1OC1(C)C)C1CCC2(C)C3=CCC4C(C)(C)C(=O)CCC4(C)C3CC[C@@]12C (some centres not stated)	·	·	·	-3.0%
Cc1cccc2c(C(=O)N3CCN(c4ccccn4)CC3)cc(-c3cccc(Br)c3)nc12	5.4%	-2.7%	-20.1%	25.1µM*
CCN(CC(=O)NCc1cccs1)C(=O)c1ccc([N+](=O)[O-])o1	-0.6%	1.3%	44.7µM*	-13.6%
CCS(=O)(=O)Nc1cc(C(=O)N[C@H]2CCCCNC2=O)c2c(c1)nc(-c1ccccc1)n2C	·	·	·	-18.4%
Cc1cc(C(=O)COC(=O)c2n[nH]c3ccccc23)c(C)n1CC1CCCO1 (configuration not stated)	?	-10.4%	-0.8%	?
Cc1cccc(-c2cnc(C)nc2C2CCCN(C(=O)c3cccc(Cn4cccn4)c3)C2)c1 (configuration not stated)	·	·	·	-19.0%
Cc1[nH]n(-c2ccccc2)c(=O)c1N=Nc1c(O)cc(S(=O)(=O)N(C)C)c2ccccc12	3.7%	-16.5%	?	12.6µM*
CC1=C(C)/C(=N/OC(=O)c2cccc([N+](=O)[O-])c2)C=CC1=O	-19.9%	-8.2%	11.2µM*	?
COc1ccccc1/C=C/c1nc(S(=O)(=O)c2ccccc2)c(NCCN(C)C)o1	-7.6%	0.7%	22.4µM*	-4.5%
O=C(O)c1ccc2c(c1)C1C=CCC1C(c1ccncc1)N2 (configuration not stated)	-2.5%	-14.6%	22.4µM*	-9.8%
CCOC(=O)c1ccc(NC(=O)CCc2nc(-c3ccccc3)no2)cc1	-23.0%	-0.5%	-5.1%	20µM*
O=S(=O)(c1ccc(=S)[nH]c1)N1CCOCC1	-7.1%	7.94µM*	-20.5%	-25.3%
CCCc1nn2c(=O)cc(COC(=O)c3cccc(NC(=O)COc4ccccc4C)c3)nc2s1	·	0.3%	6.3%	14.1µM*
O=C1/C(=C/c2ccco2)SC(=S)N1CC1CCCO1 (configuration not stated)	9.0%	-9.9%	20µM*	39.8%
CC(C)C[C@H](NC(=O)[C@H](CCc1ccccc1)NC(=O)CN1CCOCC1)C(=O)N[C@@H](Cc1ccccc1)C(=O)N[C@@H](CC(C)C)C(=O)[C@@]1(C)CO1	·	-11.5%	·	·
O=C(COc1cccnc1[N+](=O)[O-])Nc1c(Cl)cccc1Cl	18.1%	0.8%	·	-8.3%
C=CCOc1ccccc1CN1CCC(C(=O)Nc2cccc(-c3ccn[nH]3)c2)CC1	7.5%	4.8%	97.6%	-20.1%
Cc1nc2ccc(Br)cn2c(=O)c1Cl	-7.2%	-4.0%	1.3%	3.98µM*
Cc1cc(C(=O)COC(=O)c2ccccc2Br)c(C)n1CC1CCCO1 (configuration not stated)	-21.0%	-8.3%	-6.0%	0.398µM*
NC(=O)C1=C[C@@H](c2ccccc2)C[C@@H](OCc2ccc(CO)cc2)O1	-5.7%	-1.0%	50.1µM*	-17.7%
CCNC(=O)N1C(CC(=O)OCC)C(=O)NC2CCCCC21 (configuration not stated)	-11.2%	?	5.0%	-20.9%
CCC1CN(CC(=O)NC(C)CO)Cc2cc(OC)ccc2O1 (configuration not stated)	·	·	·	4.2%
CN1[C@@H]2CC(OC(=O)[C@@H](CO)c3ccccc3)C[C@@H]1[C@H]1O[C@H]12 (some centres not stated)	·	0.4%	·	·
COC(=O)c1ccc(COc2ccccc2OC)o1	3.5%	0.0%	-11.3%	23.4%
S=c1[nH]nc(COc2ccccc2)n1/N=C/C=C/c1ccco1	20.0%	?	12.6µM*	2.4%
SMILES	RE007 growth inh	Tb PYK inh	Sm TGR block	FMDV antiviral
COc1cccc(Nc2sc(C(=O)c3ccc(F)cc3)c(N)c2C(=O)NCc2ccc(C)cc2)c1	·	10.3%	1.3%	14.1µM*
COc1cccc(NC(=O)c2sc3nc(C)c(C(=O)Nc4ccc(Cl)cc4)c(-c4ccc(Br)cc4)c3c2N)c1	·	-2.2%	1.9%	-4.6%
CCCN(CCC)C1CC(=O)N(Cc2ccccc2)C1=O (configuration not stated)	14.1µM*	-9.0%	10µM*	-6.8%
C/C(=N\Nc1ccc(S(N)(=O)=O)cc1[N+](=O)[O-])c1ccccc1O	0.7%	-3.1%	-1.5%	-3.1%
COC(=O)c1c(N2C(=O)[C@H]3[C@@H](C2=O)[C@]2(C(=O)Nc4c2ccc(C)c4C)N2CCC[C@@H]32)sc(C)c1C	·	-4.3%	56.2µM*	?
O=C(C1CCN(c2ncnc3c2nc2n3CCCCC2)CC1)N1CCN(c2ccc(F)cc2)CC1	31.3%	3.3%	-14.9%	31.6µM*
Nc1cc(Cl)ccc1N1CCCCC1	-1.5%	0.8%	0.0%	-2.5%
C=CCOc1ccc(C2/C(=C(/O)c3ccc4c(c3)CC(C)O4)C(=O)C(=O)N2CCCN2CCOCC2)cc1 (configuration not stated)	2.1%	1.4%	0.0%	?
CCCCC(=O)N/N=C/c1ccc(-c2ccc([N+](=O)[O-])cc2)o1	0.3%	5.6%	1.3%	-13.2%
O=C(Nc1ccccc1C(F)(F)F)c1ncoc1-c1ccco1	·	6.8%	-2.3%	?
N#CC1=C(N)OC2=C(C(=O)CCC2)C1CCc1ccccc1 (configuration not stated)	6.2%	-6.2%	-20.7%	-8.3%
COc1cc(O)ccc1CN1CCc2nnc(C(C)NC(=O)c3cc(F)ccc3F)n2CC1 (configuration not stated)	·	·	·	-19.5%
CC(C)c1ccc(NC(=O)C(Cc2ccccc2)NS(=O)(=O)c2ccc3c(c2)CCC(=O)N3)cc1 (configuration not stated)	·	-11.2%	7.2%	0.0%
COc1ccc(C2NC(=O)NC(O)(C(F)(F)F)C2C(=O)c2ccccc2)cc1OC (configuration not stated)	-0.4%	-15.2%	35.5µM*	·
Cc1ccccc1NC(=O)C1CC(=O)n2ncnc2N1 (configuration not stated)	-8.1%	-1.0%	35.5µM*	-12.1%
Cc1cnc(-n2ncc(C(=O)NCc3ccncc3)c2C2CC2)nc1-c1cccs1	·	·	·	-28.9%
COc1ccc(NC(=O)C(NS(=O)(=O)c2cccc3nsnc23)C(C)C)cc1 (configuration not stated)	·	1.4%	-9.1%	10.6%
O=C1CCCC2=C1C(Cc1ccccc1)C1=C(CCCC1=O)O2	0.2%	-1.9%	10µM*	8.9%
CC(=O)/C=C/c1ccccc1Oc1c(F)c(F)nc(F)c1F	-1.8%	1.0%	-0.9%	31.6µM*
COc1cc(NC(=O)CC(c2cccs2)N2Cc3ccccc3C2=O)cc(OC)c1OC (configuration not stated)	·	-0.6%	-0.6%	3.6%
CCC(C)NC(=O)c1ccc2c(c1)S(=O)(=O)c1ccccc1C2=O (configuration not stated)	-8.0%	-7.6%	17.8µM*	-1.8%
O=C(/C=C/c1ccco1)Nc1nnc(-c2ccco2)s1	8.1%	1.6%	-21.7%	54.8%
O=C1C=CC2(C=C1)O[C@H](Cc1ccccc1)[C@@H](Cc1ccccc1)O2	?	?	·	3.98µM*
CCCCOc1ccc(C(=O)C(CN2CCOCC2)c2ccccc2)cc1 (configuration not stated)	-5.1%	-7.7%	6.1%	17.8µM*
O=C(NCc1ccccc1)C(CCc1ccccc1)n1c(=O)c(-c2ccccc2)nc2ccccc21 (configuration not stated)	11.7%	·	·	4.2%
O=C(Cn1c(=O)n(Cc2ccco2)c(=O)c2oc3ccccc3c21)Nc1ccc(F)c(Cl)c1	·	-4.4%	1.9%	-22.7%
Cc1cccc(N/C=C/c2onc(C)c2[N+](=O)[O-])c1	-3.7%	?	-0.5%	69.1%
